This is a sample that favours compounds with a hit; in the whole collection about 20% have one here.
HCMV antiviral – human cytomegalovirus inhibition. HFF cells, HCMV-luciferase reporter, 72 h; stronger effect = lower value. activity change, negative = inhibition, % at 57.5 µM. 410,000 compounds, 4.5% hits. AID 1259415; in the data active = activity change below about -60%; inconclusive = no clear call, values can overlap the other calls; inactive = above about -39%; note: % is set by controls: 0 for no effect and ±100 for the full control effect
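Steps: HFFs plated, 16 h 37C; compounds added; HCMV-luciferase added to MOI 1 PFU/cell; 72 h 37C; OneGlo reagent, 5 min room temperature; luminescence read, normalized to controls.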
Pf growth 96h – P. falciparum growth inhibition at 96 hour, primary screen for plastid delayed-death inhibitors | P. falciparum luciferase reporter growth, 96 h | Potency, µM (titrated, usually from 28.7 µM), inactives show at the highest dose activity change, negative = inhibition, usual class: inhibitors | 320,000 compounds, 6.9% hits | AID 504834; note: potency is the fitted concentration of half-maximal effect; % is set by controls: 0 for no effect and ±100 for the full control effect
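Compounds incubated with erythrocytes infected by luciferase-expressing P. falciparum (2% hematocrit, 0.05% parasitemia final) for 96 hours, 37 C in 5% CO2. Growth inhibition scored as decreased luciferase luminescence.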
Cycloheximide cs – counter-screen for Shiga toxin inhibitors: cycloheximide protein synthesis inhibition | AID 2314 | 300,000 compounds, 12% hits | cell reporter, cycloheximide protein synthesis inhibition counterscreen | max response, %; in the data active = max response mostly above about 13%, no sharp cut-off; inactive = mostly below about 14%; note: read at 38.3 µM for the half of the compounds with a filed dose; 0% is about no effect
Pf growth 48h – inhibits P. falciparum growth in the first generation, 48 h | 310,000 compounds, 5.9% hits | Potency, µM (titrated, usually from 28.7 µM), inactives show top-dose activity change, negative = inhibition, actives largely listed as inhibitors | P. falciparum luciferase growth in erythrocytes, 48 h; note: potency is the fitted concentration of half-maximal effect; % is set by controls: 0 for no effect and ±100 for the full control effect
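Luminescence readout; reporter = integrated firefly luciferase in P. falciparum. RBC culture at 2% hematocrit, 0.1% parasitemia final, 37 C/5% CO2; decreased signal taken as growth inhibition.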
Shiga toxin inh – Shiga toxin inhibition; inhibition, % at 38.7 µM; Vero cells, Shiga toxin protein synthesis inhibition reporter; AID 2315; 290,000 compounds, 9.2% hits; in the data active = inhibition mostly above about 28%, no sharp cut-off; inactive = mostly below about 43%; note: 0% is about no effect
Active calls of the source: *; i = inactive; u = inconclusive; x = not tested or not shown; + = active, no number. Unless noted, calls come from the whole dose curve; as a rule, active = well fitted inhibition curve with a large enough effect; inconclusive = small, poorly fitted or top-dose-only effect, or another doubt; inactive = no such curve, though single readings can be large or run the other way.

SMILES	HCMV antiviral	Pf growth 96h	Cycloheximide cs	Pf growth 48h	Shiga toxin inh
CC(=O)Nc1nonc1NC(=O)c1ccc(C(C)(C)C)cc1	94	132%	20*	u	58*
COCCn1c(-c2ccccc2)nc2oc3cc(OC)ccc3c(=O)c2c1=O	-6	u	-3	u	-9
COc1ccccc1C(=O)NCCN1CCN(c2ccccc2)CC1	3	u	-3	47%	-9
CCC(Sc1nc2nccnc2c(=O)n1Cc1ccccc1Cl)C(=O)NC1CCCCC1 (configuration not stated)	-13	x	x	x	x
CN(C(=O)COC(=O)c1ccccc1SCC(=O)N1CCCC1)c1ccccc1	-7	u	1	-24%	-5
Cc1ccc(C)c(-c2cc(C(=O)Nc3cccnc3)c3ccccc3n2)c1	-7	2.1µM*	0	12µM*	-8
CCCOc1ccc(C(C(=O)OCCN(CC)CC)c2ccccc2)cc1 (configuration not stated)	-30	x	-8	6%	-16
COc1ccc(CC(=O)Nc2ccc(S(=O)(=O)N3CCCC3)cc2)c(OC)c1	-5	u	x	u	x
O=[N+]([O-])c1ccc([As](=O)(O)O)cc1	x	1.7µM*	x	3µM*	x
CCCOc1ccc(F)cc1-c1cc(C(=O)NCc2cc(OC)cc(OC)c2)[nH]n1	29	x	x	x	x
COC(=O)c1ccc(NC(=O)CSc2nc3ncccc3[nH]2)cc1	32	19%	12*	15%	22
NC(=O)Cn1c(=O)n(CCCCCC(=O)NCc2ccc(F)cc2)c(=O)c2sccc21	-2	x	x	x	x
Cc1ccc(OCC(=O)Nc2cc(-c3nn4c(C)nnc4s3)ccc2C)cc1	-9	7.4µM*	-1	u	-17
CCOc1ccc(S(=O)(=O)N2CCCCCC2)cc1	19	u	9	x	-14
CCCn1c2ccccc2c2cnn(CC(=O)NCCc3ccc(C)cc3)c(=O)c21	-2	x	x	x	x
Cc1c(C2=CCN(S(=O)(=O)c3ccc(CC(C)C)cc3)CC2)c2ccccc2n1CC(=O)N1CCCC1	10	x	x	x	x
COC(=O)C1=C(c2c(C)noc2C)C[C@@H]2CC[C@H]1N2C(=O)NC1CC1	-97*	29%	x	16%	x
CCCNC(=O)c1ccc(SC)cc1OC	22	u	12	11%	17
O=c1cc(CSc2ccccn2)c2ccccc2[nH]1	-28	9.3µM*	2	7%	13
COc1ccccc1OCC(=O)NN=C(Cc1ccccc1)Cc1ccccc1	-63*	u	20	u	33
c1ccc(CCn2nnnc2CN2CCCc3ccccc32)cc1	-19	7%	-3	-9%	4
Cc1cc(C)c(NC(=O)CN2C(=O)C3(SCC(=O)N3c3ccc(F)cc3)c3ccccc32)c(C)c1 (configuration not stated)	-18	x	x	x	x
O=C(Nc1cccn2ncnc12)c1cccc(C(F)(F)F)c1	u	202%	24*	447%	44
Clc1ccc(-n2nnc(-c3nccs3)n2)cc1Cl	19	i	29*	328%	74*
CCOc1cc(NC(=O)CCl)c(OCC)cc1NC(=O)CCl	u	u	8	59%	12
SMILES	HCMV antiviral	Pf growth 96h	Cycloheximide cs	Pf growth 48h	Shiga toxin inh
Cc1nnsc1-c1nc2ccccc2n1C(CCc1ccccc1)c1nc2ccccc2[nH]1 (configuration not stated)	-5	x	x	x	x
Cc1c(C(=O)N2CCc3ccccc3C2)sc2nc(-c3ccccc3)cn12	-15	u	27*	u	45*
O=C(Nc1ccc2ccccc2c1)c1cccnc1	159	u	47*	46%	+
COC(=O)[C@]12CCCCC=C1N(Cc1ccc3c(c1)OCO3)C(=O)[C@H](CC(=O)NCCC(C)C)C2	17	x	x	x	x
Cc1cccc(NS(=O)(=O)c2ccc3oc(=O)c4ncn(C)c4c3c2)c1C	30	x	x	x	x
Cc1nc(-c2ccccc2)sc1-c1nc(-c2ccncc2)ncc1S(=O)(=O)c1ccccc1	-82*	1.7µM*	13	u	-11
CCSc1nnc(NC(=O)NC2CCCCC2)s1	-14	u	36*	198%	49*
O=c1c2cccc(Cl)c2nc2n1Cc1ccccc1-2	52	187%	18*	73%	28
COC(=O)c1ccccc1NN=Nc1ccccc1[N+](=O)[O-]	-101*	x	x	x	x
CC(c1ccco1)N(C(=O)c1ccccc1F)c1ccccn1 (configuration not stated)	-10	16%	9	0%	21
CCC(Oc1cc(Cl)ccc1Cl)C(=O)N1CCC2(CC1)OCCO2 (configuration not stated)	14	13%	31*	91%	64*
COc1ccc(N=C2SC(CC(=O)Nc3cccc(Cl)c3)C(=O)N2Cc2ccco2)cc1 (configuration not stated)	-30	u	37*	u	16*
S=c1[nH]nc(COc2ccc(Cl)cc2)n1Cc1ccco1	u	10%	6	2%	-1
Cc1ccc(S(=O)(=O)Nc2cccc(C(=O)N3CCN(c4ccccc4O)CC3)c2)cc1F	1	u	x	1.5µM*	x
Cc1cc(C)n(-c2ncc(C#N)cn2)n1	-24	36%	2	15%	-5
NNc1nc2c(-c3cccc(C(F)(F)F)c3)nnn2c2ccccc12	44	26%	15*	6.6µM*	53*
CCCCN(C/C=C/c1ccccc1OC)Cc1ccccc1	3	8.3µM*	5	u	24
O=C(CSc1nc2c([nH]c3ccccc32)c(=O)n1-c1ccccc1F)Nc1ccccc1C(F)(F)F	-89*	x	x	x	x
CCC(C)NC(=O)C1CCC(=O)N(c2ccc3c(c2)OCO3)C1c1ccc(OC)cc1 (configuration not stated)	-62*	u	-4	21%	2
CCCCCc1c(-c2ccc(F)cc2)ncn1CCc1ccccc1OC	-28	x	x	x	x
O=C(CCS(=O)(=O)c1ccccc1)N(Cc1cccnc1)c1nc2c(Cl)cccc2s1	80	x	-9	x	-5
Cc1cccc(C)c1NC(=O)CN1CCN(C(=O)c2cc(C3CC3)nn2-c2ccccc2)CC1	-25	x	x	x	x
O=C(c1ccco1)N1CCN(C(=O)c2snc3ccc(Cl)cc23)CC1	-16	u	2	-14%	-8
CCC(=N\NC(=O)COc1ccccc1OC)/C(CC)=N/NC(=O)COc1ccccc1OC	4	u	x	9.3µM*	x
O=C(Nc1ccncc1)Nc1ccccn1	u	8.3µM*	-4	-10%	60

High-throughput results as filed in PubChem.
